Measurements: PubChem BioAssay (NCI)
Compounds without any hit were thinned out: in the full panel of roughly 83,000, 20% have a hit.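 Each cell line was grown in a 96-well plate and treated with one concentration of compound for 48 hours. Values below 10 were considered active.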 A number with no mark means an inactive call. Activity calls are given as the source filed them.

Each molecule was assayed on NCI/ADR-RES ovarian (assay: NCI-60 one-dose screen, 48 h (100 = growth as untreated, 0 = no growth, -100 = all killed)). Conditions: 10 µM unless noted.

For Brc1ccc(-c2nc3ccccc3s2)cc1, which growth is on record?
Its growth is 99.3%.

How did the growth turn out when c1cc[c]([Bi]([c]2ccccc2)[c]2ccccc2)cc1 was run?
Its growth is 98%.

O=C1/C(=N\c2cc(=O)[nH]n2S(=O)(=O)c2ccccc2)Nc2ccccc21 was tested. Which growth did it give?
The growth was 101%.

Which growth does the source give for COc1ccc(/C=C/C(=O)/C=C/c2cc3ccccc3[nH]c2=O)cc1 here?
The growth was 92.5%.

How did the growth turn out when C/C=C/C/C=C/[C@H](C)C[C@H](O)[C@@H]1C[C@@H]2O[C@H]2/C=C/[C@@H]2OC(C)(C)O[C@H]2/C=C/C[C@H](C)CC(=O)O1 was run?
The growth was 7.52% (active).

How did the growth turn out when COC1(OC)N=C(N)C2(C#N)C3(C(=O)Nc4ccccc43)C12C#N (configuration not stated) was run?
Its growth is 100%.

For C/C=C/C/C=C/[C@H](C)C[C@H](O)[C@@H]1C[C@@H]2O[C@H]2/C=C/[C@H](O)[C@@H](O)/C=C/C[C@H](C)CC(=O)O1, which growth is on record?
The growth was 71.6%.

How did the growth turn out when COc1cc(-c2nc3c(c(C)nc4c3nnn4-c3ccccc3)c(=O)o2)cc(OC)c1OC was run?
Its growth is 115%.

Which growth does the source give for CCC(C)C1NC(=O)C(CC(C)C)NC(=O)C(C)NC(=O)C(C(C)C)NC(=O)C(CCCCN)NC(=O)C(CC(C)C)NC(=O)C(C(C)C)NC(=O)[C@H](C)NC(=O)C(C(C)CC)NC(=O)C(CCCN=C(N)N)NC(=O)C(CCCCN)NC(=O)C(CCCN=C(N)N)NC(=O)C(CCCCN)NC(=O)C([C@H](C)CC)NC(=O)C(CCCCN)NC1=O (some centres not stated) here?
The growth was 29.3%.

Which growth does the source give for COc1ccc(-c2nc(SCC(C)C)nc(Nc3ccc(C(=O)O)cc3)c2C#N)cc1 here?
The growth was 94.6%.

With O=S(=O)(O)CCI as the molecule, how does the growth read?
Its growth is 105%.

Nc1nc2c(c3cnccc13)C(c1cccc(Cl)c1)Cc1cnccc1-2 (configuration not stated) was tested. Which growth did it give?
Its growth is 6.79% (active).

Which growth does the source give for Oc1ccccc1\C=N/N=C/C=C/c1ccccc1 here?
The growth was 102%.

How did the growth turn out when COC(=O)c1ccc2[nH]c(O)c(C(=Nc3ccc(N(C)C(=O)CN4CCN(C)CC4)cc3)c3ccc(N)cc3)c2c1 was run?
Its growth is 113%.

CC(C)OC(=O)c1ccc2n1CCCc1cnc(Nc3ccccc3)nc1-2 was tested. Which growth did it give?
Its growth is 69.7%.

CC(=O)Nc1ccc(C(=O)/C=C/c2ccc(N(C)C)cc2)cc1 was tested. Which growth did it give?
Its growth is 99.3%.

Which growth does the source give for CCOC(=O)C1=C(c2ccccc2)NC(=O)NC1CN1C(=O)c2ccccc2C1=O (configuration not stated) here?
The growth was 103%.

With CC/C(=N\Nc1nc2ccccc2n1C)c1ccccn1 as the molecule, how does the growth read?
Its growth is -5.99% (active).

With CCCCCCC(C)N(CC(C)(C)O)C(=O)c1ccc([N+](=O)[O-])cc1 (configuration not stated) as the molecule, how does the growth read?
Its growth is 85.7%.

Which growth does the source give for O=C1C(=O)c2ccccc2C(O)=C1CCCc1ccc(Oc2ccccc2)cc1 here?
The growth was 91.6%.

For C=C[C@]1(C)C=C2C(=O)[C@@]3(O)OC[C@@]4(CCCC(C)(C)C43O)C2(O)C(O)C1 (some centres not stated), which growth is on record?
The growth was 60.9%.

With COc1ccc(/C=C2\CCCC3=C2N=C2SC=NN2C3c2ccc(OC)c(OC)c2)cc1OC (configuration not stated) as the molecule, how does the growth read?
Its growth is 21.4%.

Which growth does the source give for CC(C)(C)c1ccc(OCCOC(=O)CBr)cc1 here?
The growth was 108%.

c1cc(C2CCCCC2)ccc1OCCCCCCN1CCNCC1 was tested. Which growth did it give?
Its growth is 54.1%.

How did the growth turn out when CCOC(=O)c1c2c(cn1Cc1ccccc1)-c1oncc1CC2 was run?
The growth was 98.3%.

C/C(=N\Nc1cccc(Cl)n1)c1ccccn1 was tested. Which growth did it give?
Its growth is 0.96% (active).

How did the growth turn out when CC(=O)c1ccc2c(c1)c1ccccc1n2C was run?
Its growth is 91.2%.

For CCCCN(CCCC)CCCNc1c2c(nc3ccc(Cl)cc13)CCCC2, which growth is on record?
Its growth is 94.4%.

COc1ccc(Cn2cc3c(c2)-c2oncc2CC3)cc1OC was tested. Which growth did it give?
The growth was 1.63% (active).

With C/C(=N\Nc1ccc(Cl)cn1)c1ccccn1 as the molecule, how does the growth read?
Its growth is -10.2% (active).

How did the growth turn out when NC(=O)c1c(Nc2ccccc2)nn2cc(-c3nc4ccccc4s3)c(N)nc12 was run?
Its growth is 98.9%.

With COC(=O)c1ccc2[nH]c(O)c(C(=Nc3ccc(N(C)C(=O)CN4CCN(C)CC4)cc3)c3cccc(OC)c3)c2c1 as the molecule, how does the growth read?
Its growth is 99.5%.

Cc1nc2c(nnn2-c2ccccc2)c2nc(-c3ccc(Cl)cc3)oc(=O)c12 was tested. Which growth did it give?
Its growth is 113%.

Which growth does the source give for Clc1ccc(N/N=C(/c2ccccc2)c2ccccn2)nc1 here?
The growth was 5.2% (active).

How did the growth turn out when COc1ccc(-c2nnc(SCC(=O)Nc3ccc(C(=O)/C=C/c4cc(OC)c(OC)c(OC)c4)cc3)n2-c2ccccc2)cc1OC was run?
The growth was 46% [100 µM].

With CCc1ccc(C(=Nc2ccc(N(C)C(=O)CN3CCN(C)CC3)cc2)c2c(O)[nH]c3ccc(C(=O)OC)cc23)cc1 as the molecule, how does the growth read?
Its growth is 10.5%.

Cc1ccc(C(C)C)c(OCc2ccc(C(=O)N/N=C/c3cccc(O)c3O)cc2)c1 was tested. Which growth did it give?
Its growth is 1.46% (active).
